Source: PubChem (National Center for Advancing Translational Sciences (NCATS))
An excerpt weighted towards active compounds, which were near 6.5% of everything screened.
VACV mCherry inh: inhibitors of vaccinia virus infection (mCherry reporter signal); AID 720579; 310,000 compounds, 0.63% hits; Potency, µM (top dose mostly 36.5 µM), without a hit: at the top dose activity change, negative = inhibition, usual class: inhibitors; Vaccinia virus mCherry reporter infection, fluorescence; calls by dose curve; tested in A549 cells; also: potency is read from the fitted curve at half-maximal effect; nearly all actives have a fitted effect of over 35% in size
Vaccinia Venus: vaccinia inhibition (Venus reporter). Vaccinia virus Venus reporter expression, fluorescence. Potency, µM (doses to about 36.5 µM), inactives show at the top dose activity change, negative = inhibition, most hits filed as inhibitors. 330,000 compounds, 0.46% hits. AID 720580; calls by dose curve; tested in A549 cells; also: potency is read from the fitted curve at half-maximal effect; nearly all actives have a fitted effect of over 30% in size
Lassa entry inh: blocks Lassa virus binding to or entry into cells; Lassa virus pseudotype entry inhibition, cell reporter; Potency, µM (top dose mostly 37.9 µM), for inactives: top-dose activity change, negative = inhibition, usual class: inhibitors; 300,000 compounds, 1.2% hits; calls by dose curve; tested in HEK293 cells; also: potency is read from the fitted curve at half-maximal effect; nearly all actives have a fitted effect of over 50% in size
MARV entry inh: blocks Marburg virus binding to or entry into cells | 300,000 compounds, 1.8% hits | Potency, µM (highest dose often 37.8 µM), inactives show at the top dose activity change, negative = inhibition, usual class: inhibitors | Marburg virus pseudotyped entry inhibition, cell reporter | AID 540276; calls by dose curve; tested in HEK293 cells; also: potency is read from the fitted curve at half-maximal effect
FMDV antiviral: antivirals against foot and mouth disease virus. FMDV antiviral cell-based qHTS. 410,000 compounds, 1.2% hits. Potency, µM (series often up to 57.9 µM), inactives show top-dose activity change, negative = inhibition, most hits filed as inhibitors; calls by dose curve; tested in HEK293T cells; also: read-out not given here; potency is read from the fitted curve at half-maximal effect; nearly all actives have a fitted effect of over 45% in size
HCMV antiviral: blocks human cytomegalovirus replication | HFF cells, HCMV-luciferase reporter, 72 h; hits give low values | activity change, negative = inhibition, % at 57.5 µM | 410,000 compounds, 4.5% hits; in the data active = activity change below about -60%; inconclusive = no clear call, values can overlap the other calls; inactive = above about -39%
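Steps: HFFs plated, 16 h 37C; compounds added; HCMV-luciferase added to MOI 1 PFU/cell; 72 h 37C; OneGlo reagent, 5 min room temperature; luminescence read, normalized to controls.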
Active calls of the source: *; i = inactive; u = inconclusive; x = no result given; + = active, no number; [ ] = another dose, or the depositor's remark. % is scaled to controls: 0 for no effect and ±100 for the full control effect.

SMILES	VACV mCherry inh	Vaccinia Venus	Lassa entry inh	MARV entry inh	FMDV antiviral	HCMV antiviral
O=C(O)c1ccc(O)c2ncccc12	x	x	x	x	50.3%	54.2
O=C(Nc1ccc(OC(=O)N2CCCCC2)cc1)N1CCOCC1	-21.3%	-4.4%	u	u	u	+
N#CC(c1c(Cl)cccc1N1CCCCC1)N1CCCCC1 (stereo not given)	x	x	x	x	x	12.6
COc1ccc(S(=O)(=O)c2cn(C)c3cc(N4CCCC4)c(F)cc3c2=O)cc1	-2.4%	-16.9%	9.5%[46.1 µM]	x	6.1%	-7.0
COc1cccc(CN2CCC(N(CCc3ccccc3)Cc3ccccc3)CC2)c1OC	u	u	u	7.94µM*	u	-64.3*
CC(C)n1cc(/C=N/NC(=O)COc2cccc3cccnc23)c2ccccc21	u	u	u	10µM*	u	11.8
Brc1ccc2[nH]c3c(c2c1)CCC3	-10.1%	7.5%	8.91µM*	u	-3.1%	-70.1*
COC(=O)/C(Cc1cc(Br)c(OC)c(Br)c1O)=N/O	x	x	x	-16.0%[14.2 µM]	x	x
COc1ccc(C(=O)Nc2nnc(SCc3cc(=O)c4cc(C)cc(C)c4[nH]3)s2)cc1	-6.4%	-12.7%	14.5%[46.1 µM]	x	12.4%	19.8
CCOC(=O)c1c(C2CC2)csc1NC(C)=O	-19.3%	-10.5%	-3.1%	-24.7%	-20.3%	-64.9*
CSc1ccc2cc(CNCc3ccccc3F)c(N3CCCC(CO)C3)nc2c1 (stereo not given)	-7.0%	-2.6%	x	x	7.7%	x
COc1ccc(NC(=O)CNC(=O)Cn2ccc3ccccc3c2=O)cc1OC	-12.1%	-3.5%	9.0%[46.1 µM]	u	-17.2%	4.3
O=C(NC1CCN(Cc2ccc(Cl)cc2Cl)CC1)c1ccccc1	i	-15.5%	u	u	u	-80.8*
Cc1ccc([C@H]2C(C#N)=C(N)Oc3cc(C)oc(=O)c32)o1	4.2%	4.1%	-3.5%	5.4%[46.1 µM]	25.1µM*	17.2
Cc1ccc2nc(-c3ccc(NS(=O)(=O)c4ccc(F)cc4)cc3)sc2c1	-22.1%	-23.2%	u	u	53.7%	-94.4*
CCOCC(=O)Nc1cc(C(=O)NCCc2ccccc2)ccc1Cl	-0.5%	2.2%	0.7%[46.1 µM]	u	52.4%	44.3
O=C(CCN1C(=O)/C(=C/c2ccccc2Cl)SC1=S)Nc1ccccn1	x	x	x	x	-26.3%	4.3
CCOc1ccc(S(=O)(=O)N(C(=O)c2ccncc2)c2ccc3oc(C)c(C(=O)OC)c3c2)cc1	-25.0%[7.34 µM]	-27.4%[7.34 µM]	u	10µM*	-23.9%	-78.7*
CC(CN1CCOCC1)OC(=O)c1cccs1 (stereo not given)	x	-3.8%	21.1%	-0.8%	-2.9%	38.9
CCC(Sc1nc2ccccc2c2nc(CCc3c(C)n[nH]c3C)nn12)C(=O)Nc1ccc(F)cc1 (stereo not given)	-7.2%	7.7%	u	x	-25.9%	-8.8
O=C(Nc1ccc2ccccc2c1)C(c1ccccc1)C1CCCC1 (stereo not given)	x	x	2.59µM*	u	-26.2%	u
CO/N=C/NC(=O)NOCc1c(Cl)cccc1Cl	x	-19.5%	19.0%	-4.8%	0.0%	-104.0*
COC(=O)C1=C(C)N(Cc2ccccc2)C(=NCc2cc(OC)c(OC)c(OC)c2)NC1c1cccc(F)c1 (stereo not given)	x	x	u	-16.7%[14.2 µM]	x	x
CN(C)CCNC(=O)c1cccc(-c2cnc3c(NC=O)cc(-c4cccc(F)c4)cn23)c1	19.3%	-13.0%	x	x	-5.6%	-87.4*
Cc1c(C(=O)N(C)Cc2ccc(F)cc2)sc(=O)n1Cc1ccccc1C#N	0.8%	1.1%	x	x	u	-18.9
SMILES	VACV mCherry inh	Vaccinia Venus	Lassa entry inh	MARV entry inh	FMDV antiviral	HCMV antiviral
CC1C(=O)OC2C(O)C34C5CC(C(C)(C)C)C36C(OC(=O)C6O)OC4(C(=O)O5)C12O (stereo not given)	x	x	x	x	-15.6%	x
COCCNC(=S)N1C[C@H]2CON(C)[C@H]2C[C@H]1c1ccccc1Br	x	x	x	x	x	-10.6
CCC(=O)N1[C@@H]2Cn3c(cccc3=O)[C@H]1[C@@H](C(=O)NC1CCCCC1)[C@@H]2CO	x	x	x	x	x	5.0
Cc1nc2ccccc2n1/N=C/c1ccc([N+](=O)[O-])s1	-29.6%	-19.4%	u	u	u	-81.8*
C=CCNC(=O)CC(=O)N/N=C/c1ccc(F)cc1	-7.9%	-5.5%	u	-9.6%	6.0%	-18.6
COCCn1c(=O)c(C)nc2cncnc21	x	x	x	x	-13.2%	x
Cc1cccc(N2C(=O)CSC23C(=O)N(Cc2cccc(C(F)(F)F)c2)c2ccccc23)c1 (stereo not given)	-17.2%	-1.5%	-19.6%[46.1 µM]	x	u	-69.7*
O=C(NNC(=S)Nc1ccccc1)c1ccncc1	-14.7%	2.9%	21.2%	18.8%	36.1%	-6.5
CN(C)c1ccc(C=c2c3ccccc3n3c2c2ccccc2[n+]3C)cc1	u	u	7.08µM*	u	25.1µM*	-97.6*
CC(C)C(=O)N[C@H]1CCCN1C(=O)C=Cc1ccccc1	x	x	u	-22.4%[14.2 µM]	x	x
Cc1ccc(-c2cc3onc(-c4ccccc4)c3c(=O)n2C)cc1	-26.4%	u	x	x	17.8µM*	-70.8*
CCn1cc(C(=O)N[C@@H](CCSC)C(=O)NCCN2CCOCC2)c(=O)c2cc3c(cc21)OCO3	x	x	x	x	12.5%	+
CSc1cccc(NC(=O)CC(c2cccs2)N2Cc3ccccc3C2=O)c1 (stereo not given)	-13.3%	-0.2%	-0.4%[46.1 µM]	x	-0.1%	-8.9
COc1ccccc1CNC(=O)C1CCN(S(=O)(=O)c2cccc3cccnc23)CC1	8.2%	-8.6%	x	-4.7%	0.0%	-70.8*
CCc1cc(C(=O)/C=C/c2cc3c(cc2C)OCCO3)c(O)cc1O	-31.7%	-27.8%	x	x	x	x
O=C(Nc1ccc(OC(=O)N2CCCC2)cc1)N1CCOCC1	-17.5%	-1.1%	7.5%	9.0%	-0.3%	10.5
O=C(NC(=S)Nc1cc(-c2nc3ccccc3[nH]2)ccc1Cl)c1ccc2c(c1)OCO2	-25.8%	-20.9%	u	-27.0%	u	-75.6*
O=C(N/N=C/c1ccc[nH]1)c1ccccc1[N+](=O)[O-]	-14.7%	-7.0%	u	27.1%	1.0%	u
C/C(CCN1CCCc2nc(C)c(C)cc21)=N\O[C@H](C)CN1CCCc2nc(C)c(C)cc21	x	x	x	-41.3%[14.2 µM]	x	x
